Each structure is given as a SMILES string. The list shows a part of the results. Values without a mark were called inactive. The source made the active and inactive calls.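 The calls were made as follows: active = mean inhibition across replicates of 40% or more; inactive = mean inhibition below 40%.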

As usually defined, the inhibition is the drop in the measured response relative to a control, in per cent.

A short description of this assay: TAG lipid buildup inhibition in H9c2 – cell-based, single concentration, Nile Red fluorescence, confirmation (AID 651629).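 Also: plate controls were DMSO only wells for no effect and Triacsin C treated wells for full effect.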 As to conditions: H9c2 lipid accumulation, at 12.5 µM, stronger effect = higher value, cells loaded with 200 µM oleic acid.
For the compound `CC1(c2ccccc2)CC(C)(C)N(C(=O)c2cc([N+](=O)[O-])cc([N+](=O)[O-])c2)c2ccccc21` (stereo unspecified), the inhibition is 62.2% (active). As for `CCN(CC)CCC(c1ccc2c(c1)OCO2)c1c(OC)cc(OC)c2c(-c3ccccc3)cc(=O)oc12` (stereo unspecified), the inhibition was 47.8% (active).

On to `CCCC(=O)Nc1nc2ccc(NC(=O)c3c(F)c(F)c(OC)c(F)c3F)cc2s1`, for which the inhibition is 69% (active). Consider `COC(C[C@H](O)CC(=O)COCc1ccccc1)OC`, for which the inhibition is -3.23%. As for `COc1ccccc1NC1=NC(c2ccc(Cl)cc2)N=C(N)N1` (stereo unspecified), the inhibition is 74.9% (active). In the case of `O=C(Nc1nc(-c2ccncc2)cs1)C1COc2ccccc2O1` (stereo unspecified), the inhibition is 31.4%. Take `Cc1onc(NC(=O)c2ccc([N+](=O)[O-])o2)c1Br`: the inhibition is 46% (active). On to `COc1ccc(-c2cc(NC=O)c3ncc(-c4cc(OC)c(OC)c(OC)c4)n3c2)c(OC)c1`, for which the inhibition was 79.3% (active). Then `COc1ccc(S(=O)(=O)N2CCc3ccccc32)cc1C(=O)Nc1cc(S(C)(=O)=O)ccc1Cl`, with 16.4%; and `O=C(Cc1cccc2ccccc12)Nc1ccc2oc(-c3ccccc3)nc2c1`, with 25.7%; and `Cc1cc(NC(=O)CSc2nc(C(C)C)nc3sc4c(c23)CCC(C)C4)no1` (stereo unspecified), with 51.7% (active). For the compound `COC(=O)Nc1nc2ccc(Sc3ccccc3)cc2[nH]1`, the inhibition is 66.1% (active).

Take `CCCOC(=O)c1[nH]c2c(c1C)C(=O)CC(c1cccs1)C2` (stereo unspecified): the inhibition is 35.2%. As for `COc1ccc(/C=C2/CCCc3ccccc3C2=O)cc1`, the inhibition is 54.5% (active). As for `O=C1c2ccccc2C(=O)c2c1cccc2N1CCN(C/C=C/c2ccccc2)CC1`, the inhibition is 64% (active). Turning to `CC(=O)c1cccc(-c2ccc(CN3C(CC(C)C)C(=O)N(Cc4cn(CC5CCCCC5)nn4)CCS3(=O)=O)cc2)c1` (stereo unspecified), the inhibition was 47% (active). Turning to `Cc1ccccc1OCC(=O)Nc1ccc(N2CCN(C(=O)C(C)C)CC2)c(Cl)c1`, the inhibition is 7.1%. For the compound `CC(C)C(=O)N1CCC2(CC1)Oc1ccc(F)cc1C(=O)C21CC(c2ccccc2)=NO1` (stereo unspecified), the inhibition is -2.17%. Then `O=C(CSc1nc2ccc(Nc3nc(N4CCOCC4)nc(N4CCOCC4)n3)cc2s1)NCc1ccco1`, with 65.5% (active); and `Oc1cccc2cc(-c3ccncc3)cnc12`, with 71.1% (active); and `CN(C)C(=S)N=c1ssc(=S)n1Cc1ccco1`, with 62.1% (active). Then `CC1(C(=O)NCc2ccco2)Cc2c(-c3ccc4c(c3)OCO4)ccnc2O1` (stereo unspecified), with 61.9% (active); and `COc1ccccc1C1C2=C(COC2=O)Nc2cc3c(cc21)OCO3` (stereo unspecified), with 61.4% (active); and `CC(=O)c1ccc(Oc2cc(C)nc(-n3nc(C)cc3C)n2)cc1`, with 63.2% (active). The figure for `CN(C)CCNC(=O)c1cccc(-c2cnc3c(NC=O)cc(-c4cccc(C(F)(F)F)c4)cn23)c1` is 50.4% (active); for `C=CCC[C@@H](Cc1ccc(F)cc1)C(=O)OC[C@H](Cc1c[nH]c2ccccc12)NC(=O)[C@@H](CC=C)CC(=O)N(CCO)Cc1ccccc1` it is 80% (active).

For the origin of these results see PubChem BioAssay AID651629 (Sanford-Burnham Center for Chemical Genomics, 2012).
